Calls of active or inactive are those of the source. How the calls were made is not given here.
Assay: C difficile toxins, biochemical counterscreen, UDPG substrate absence, confirmatory dose response (AID 720650)
Details: series mostly up to 19.5 µM

| SMILES | AC50 |
| --- | --- |
| CCOC(=O)N1CCN(C(=S)NC(=O)c2ccc(F)c(F)c2)CC1 | inactive |
| COc1cc(/C=C/c2sc3ccccc3[n+]2CCCS(=O)(=O)[O-])ccc1O | inactive |
| O=C(COc1ncnc2ccccc12)NCCc1ccc(F)cc1 | inactive |
| C/C(=N\NC(=O)c1ccccc1O)c1cccc(NC(=O)c2ccccc2)c1 | inactive |
| COCCn1c(NC(=S)NC(=O)C2CC2)cc(=O)[nH]c1=O | inactive |
| C=CCNS(=O)(=O)c1nc(C)c(Cl)c(C)c1C#N | inactive |
| O=C(Cn1cc(COc2ccc(Cl)c(Cl)c2)nn1)NS(=O)(=O)c1ccccc1OC(F)(F)F | inactive |
| O=C(N/N=C/c1ccc(O)c(O)c1)C1CC1 | > 39 µM (inactive) |
| Cc1cnc([N+](=O)[O-])n1CCOC(=O)NC(=O)c1ccc(F)cc1 | inactive |
| C/C(CCc1ccccc1)=N\NC(=O)C1C2CCCCC21 (centres undefined) | inactive |
| CCc1ccc(NC(=O)c2cc(C)on2)cc1 | inactive |
| COc1ccc(-c2nc(N)ncc2-c2ccccc2OC)c(O)c1 | inactive |
| Cc1ccc(-c2nc3ccc([N+](=O)[O-])cc3[nH]2)cc1 | 7.38 µM (active) |
| Cc1ccc(S(=O)(=O)N2CC(CBr)=CCC2c2ccccc2)cc1 (centres undefined) | 13.9 µM (active) |
| CCN1CCN(S(=O)(=O)c2ccc3[nH]c(=O)oc3c2)CC1 | inactive |
| COc1cc(C(=O)Nc2scc(-c3ccccc3)c2C(=O)O)cc(OC)c1OC | 13.9 µM (active) |
| Cc1ccc(C(=O)Nc2ccc(N3CCCCC3)cc2)cc1 | inactive |
| Fc1cccc(NC(=S)NNc2c3ccccc3nc3ccccc23)c1 | inactive |
| CCC(=O)Nc1ccc2c(c1)OC[C@H](C)N(C(=O)NC(C)C)C[C@@H](C)[C@@H](OC)CN(C)C2=O | inactive |
| CC(=O)Nc1cc(-c2ccc(F)cc2)[nH]n1 | 2.6 µM (active) |

| SMILES | AC50 |
| --- | --- |
| CCOCC(=O)Nc1cc(Cl)ccc1C | inactive |
| CN(C)CCCNC(=O)C[C@H]1CC[C@@H]2[C@@H](COc3ccc(NC(=O)c4ccc5c(c4)OCO5)cc3C(=O)N2C)O1 | inactive |
| CCOC(=O)Cn1c(C(F)(F)F)nc2nc(Cl)c(Cl)nc21 | inactive |
| Cn1c(=O)[nH]c(=O)c2c1[nH]c(=S)n2Cc1ccc(Cl)cc1 | > 39 µM (inactive) |
| CCOC(=O)c1ccc(NC(=O)Oc2cc(C)c(Cl)cc2C(C)C)cc1 | inactive |
| O=C(O)c1ccc(-c2nnc(-c3ccccc3)o2)cc1 | inactive |
| O=C(C[C@@H]1CC[C@H]2[C@@H](COC[C@@H](O)CN2Cc2ccc(Oc3ccccc3)cc2)O1)Nc1nccs1 | inactive |
| Cc1nn(C)cc1-c1n[nH]c(=S)n1-c1ccc(F)cc1 | inactive |
| COc1ccc(C(=O)NC(CC(=O)O)c2cc([N+](=O)[O-])ccc2Cl)c(SC)c1 (centres undefined) | inactive |
| COc1cc(/C(C)=N/NC(=O)CSc2nnc(C)s2)ccc1O | inactive |
| Cc1nn(CCOc2ccccc2)c(=O)n1-c1ccc(Cl)cc1 | inactive |
| COc1cc(O)ccc1C(=O)CCc1ccc(O)cc1 | 10.7 µM (active) |
| Cc1nc(-c2ccccn2)nc(SCC(=O)c2ccc(F)cc2)c1Cl | inactive |
| COc1ccc(CNC(=O)c2cc3c(s2)CN(Cc2ccccc2)C3)cc1 | inactive |
| CCCCn1c(N)c(N(CC)C(=O)c2cccs2)c(=O)[nH]c1=O | > 39 µM (inactive) |
| COc1cc(C=C2CN(C)C(=O)C2=O)ccc1O | inactive |
| COc1cccc(Oc2ccc3nnc(C(F)(F)F)n3n2)c1 | inactive |
| COC(=O)C1=C(c2ccc(OCc3ccccc3)cc2)C[C@@H]2CC[C@H]1N2C(=O)NCCCc1ccccc1 | inactive |
| CCc1ccccc1NC(=S)N(Cc1ccc(C(=O)O)cc1)Cc1ccc(OC)c(OC)c1 | inactive |

— PubChem BioAssay AID720650 (Broad Institute, 2013)
